High-throughput results (PubChem BioAssay)
An excerpt weighted towards active compounds, which were near 2% of everything screened.
CHT allo act = CHT positive allosteric modulators, primary screen, cell-based, membrane potential dye, choline EC20; B-score at 10 µM; High affinity choline transporter 1 (Homo sapiens), Q9GZV3; actives 0.49% (n = 310,000); CHT-expressing cells; stronger effect = higher value; LV-AA mutant CHT in HEK293 cells;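 active means initial fluorescence not abnormally high and integrated response B-score, plate-corrected, over 3 SD above library mean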
CHT block = inhibitors of human choline transporter CHT; CHT-expressing cells, membrane potential dye, choline response; stronger effect = lower value; B-score at 10 µM; actives 0.86% (n = 310,000);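 active means B-score over 3 SD under the library average, and starting fluorescence ratio not unusually high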;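 further: choline stimulus applied at its EC90 after an EC20 pre-addition; B-score computed on integrated fluorescence ratio after choline addition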
Kir21 inh = inhibitors of mouse Kir2.1 inward-rectifier potassium channel. Inward rectifier potassium channel 2 (Mus musculus), P35561. AID 1672, 2009. actives 0.85% (n = 310,000). B-score at 10 µM. HEK293-Kir2.1, FluxOR thallium flux fluorescence; stronger effect = lower value;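 active means fluorescence ratio B-score at or below minus 3 SD of library scores, with starting-brightness B-score within 2 SD, cut at about -4.2 in these data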;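 further: channel flux triggered by added potassium and thallium sulfate stimulus; B-score of peak minus minimum fluorescence over baseline after thallium stimulus; more negative B-score means stronger Kir2.1 block with less thallium influx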
Target sequence (P35561 whole entry, looked up): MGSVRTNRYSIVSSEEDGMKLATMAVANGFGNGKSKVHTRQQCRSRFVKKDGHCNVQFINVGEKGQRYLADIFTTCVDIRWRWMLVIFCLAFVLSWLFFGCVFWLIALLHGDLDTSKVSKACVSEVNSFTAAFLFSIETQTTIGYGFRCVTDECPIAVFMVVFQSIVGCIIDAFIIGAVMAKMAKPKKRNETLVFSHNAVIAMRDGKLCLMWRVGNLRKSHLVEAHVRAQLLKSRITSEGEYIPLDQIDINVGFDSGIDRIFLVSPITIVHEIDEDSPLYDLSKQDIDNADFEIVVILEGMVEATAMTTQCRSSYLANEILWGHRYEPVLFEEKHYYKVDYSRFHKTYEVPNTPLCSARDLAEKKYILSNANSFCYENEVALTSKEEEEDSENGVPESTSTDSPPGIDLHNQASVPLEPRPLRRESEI
H9c2 TAG inh = inhibitors of triacylglycerol accumulation, primary screen, cell-based, uHTS, fluorescence, H9c2. inhibition, % at 12.5 µM. AID 651582, 2012. actives 0.66% (n = 230,000). H9c2 cells, Nile Red lipid (TAG) fluorescence; cells loaded with 200 µM oleic acid;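 active means pattern-corrected inhibition of lipid staining of at least 50% with the nuclear-stain viability signal not falling by more than 50%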;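 further: 0% = DMSO wells and 100% = triacsin C control wells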
* marks the source's active call; other numbers are inactive results; i = inactive; nt = no result given.

SMILES	CHT allo act	CHT block	Kir21 inh	H9c2 TAG inh
CCCCN(CCCC)S(=O)(=O)c1ccc2oc(C(=O)N3CCOCC3)c(C)c2c1	i	i	-4.76*	nt
CCCCCCCCn1c2c(c(=N)c3ccccc31)CCC2	nt	nt	-14.6*	nt
O=C(c1ccc(S(=O)(=O)Nc2cccc(C(F)(F)F)c2)cc1)N1CCC1	i	i	-1.25	-5.0
COCCN1C(=S)N[C@@H](c2cccc(F)c2)C(C(=O)OC)=C1C	i	i	-6.8*	nt
CCC(C(=O)NCCc1c[nH]c2ccc(C)cc12)c1ccccc1 (stereo unspecified)	i	i	-4.51*	nt
c1ccc(OCc2nc(-c3ccncc3)no2)cc1	i	i	0.32	-2.9
CC(C)c1ccc(NC(=O)N2CCCC2C(=O)Nc2ccc(-n3cnnn3)cc2)cc1 (stereo unspecified)	i	i	-0.88	-5.5
Cc1ccc(C(=O)OCC(=O)N2CCC(c3ccccc3)=N2)cc1	nt	nt	nt	-6.6
C=C(C)CC1(NC(C)c2ccccc2)CCCCC1 (stereo unspecified)	i	i	-4.91*	nt
Cc1cc(C)c(C)c(S(=O)(=O)N[C@@H](C)C(=O)OCC(=O)NC2CCCC(C)C2C)c1C (stereo partly specified)	nt	nt	nt	-12.6
CCn1cc(CNCc2ccc(OCC(O)CN(C)Cc3ccccc3)cc2)cn1 (stereo unspecified)	i	i	-1.37	-1.3
CCCCNc1ncnc2c1nnn2Cc1ccccc1Cl	i	i	-0.51	nt
C=C(C)Cn1c(NCCC)nc2c1c(=O)n(C)c(=O)n2C	i	i	1.71	-2.8
O=C(Oc1ccc(C(=S)N2CCOCC2)cc1)c1ccccc1[N+](=O)[O-]	i	i	-0.01	-8.1
NC(N)=N/N=C/c1ccc(OCc2ccc(Cl)cc2)cc1	i	i	-9.85*	nt
O=C(CCCN1CCOCC1)c1ccc2c(c1)OCCO2	i	i	0.76	nt
O=C(CSc1ccccc1)Nc1ccccc1N1CCOCC1	i	i	-8.52*	-58.3
CN(C)/C=C/C(=O)c1cnc(-c2ccccn2)s1	i	i	-0.03	-2.2
O=C(CCc1nnc2ccc(NCc3ccccc3)nn12)NCC1CCN(C2CCCC2)C1 (stereo unspecified)	i	i	-2.25	nt
C/C(=N\NC(=O)C12CCC(C)(C(=O)O1)C2(C)C)c1ccccc1O (stereo unspecified)	i	i	0.75	52.5*
O=C(NCC1CCCO1)c1cc2nc(-c3ccco3)cc(C(F)(F)Cl)n2n1 (stereo unspecified)	i	i	-0.05	nt
O=C(CSc1nnc(CNC(=O)c2ccc(F)cc2)o1)NCC1CCCO1 (stereo unspecified)	i	i	0.14	-18.4
CCOC(=O)c1c(NC(=O)CSc2nnc(C)s2)sc2c1CCN(C)C2	7.63*	i	0.72	4.1
COc1cc(CNC(C)(C)CO)cc(Br)c1OCc1ccc(Cl)cc1	i	i	-4.78*	nt
COCCNc1nc(-c2ccccc2CO)c2sc(-c3ccccc3)cc2n1	nt	nt	nt	50.5*
SMILES	CHT allo act	CHT block	Kir21 inh	H9c2 TAG inh
CCn1c(Cl)c(C=O)s/c1=N\S(=O)(=O)c1ccccc1	i	i	-1.83	84.6*
CC(Oc1ccc2c(-c3ccccc3)cc(=O)oc2c1)C(=O)NCC(O)c1ccccc1 (stereo unspecified)	i	i	0.7	nt
CCCCN(C)c1c(N2CCC(C(=O)OCC)CC2)c(=O)c1=O	i	i	0.92	-7.5
CCCCN(C)CCCNC(=O)c1cn(CC)c2ccc(S(=O)(=O)N3CCc4ccccc4C3)cc2c1=O	i	i	-1.96	22.2
COc1ccc(-c2nc(-c3ccncc3)no2)c(OC)c1	i	i	-0.43	-4.4
CCOc1ccccc1NC(=O)Cc1coc2cc(C)ccc12	i	i	-5.01*	5.9
CN1CCN(C(=O)/C(=C/c2ccc([N+](=O)[O-])cc2)NC(=O)c2ccccc2)CC1	i	i	-0.34	nt
Cn1cnc([N+](=O)[O-])c1S(=O)(=O)c1ccc(Cl)cc1	nt	nt	-6.83*	32.2
CCOC(=O)C1CCN(C(=O)COc2ccc(N(C)S(=O)(=O)c3ccc(C)cc3)cc2)CC1	i	i	-0.02	9.3
Cc1cc(C)c2nc(C)cc(N/N=C/c3ccc(O)cc3)c2c1	i	i	-10.1*	nt
COc1ccc2cc1Oc1ccc(cc1)C[C@H]1c3c(cc(OC)c4c3Oc3c(ccc5c3[C@H](C2)N(C)CC5)O4)CCN1C	nt	nt	nt	108.7*
